Source: PubChem BioAssay (National Center for Advancing Translational Sciences (NCATS))
Mito fusion act = blocks mitochondrial division or promotes mitochondrial fusion | Potency, µM (top dose mostly 46.1 µM), usual class: activators | S. cerevisiae fusion-defective mutant growth rescue, CellTiterGlo 48 h | hit rate 0.23% among 320,000; further: nearly all actives have a fitted effect of over 45% in size
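Luminescent cell viability in 1536-well qHTS format served as the measure of rescued growth in ts fusion-mutant S. cerevisiae cultured on non-fermentable YPEG for 48 hours at 37C.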
B2AR arrestin = agonists driving beta-arrestin recruitment to human beta2-adrenergic receptor | P07550 | beta-arrestin recruitment to beta2AR, cell-based reporter | Potency, µM (doses to about 46.1 µM), most hits filed as activators | hit rate 0.02% among 330,000 | AID 492947; further: nearly all actives have a fitted effect of over 65% in size
BRCA1 expr up = increases BRCA1 expression. MCF7-BRCA1-FFLuc reporter, luminescence, 48 h; response scale: scaled: vehicle 0%, 10 µM genistein 100%. Potency, µM (series often up to 46.1 µM), usual class: activators. hit rate 1.1% among 380,000. AID 624202; further: nearly all actives have a fitted effect of over 80% in size
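Quantitative HTS in MCF7 cells stably reporting BRCA1 expression via firefly luciferase. Compound treatment lasts 48 h at 37 °C in phenol-red free MEM. Activation is expressed relative to genistein at 10 microM and DMSO.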
ERG Ets-DNA blk = blocks human ERG Ets domain binding to DNA | Potency, µM (highest dose often 76.9 µM), usual class: inhibitors | AID 624246 | fluorescence polarization, His-ERG Ets domain / labelled DNA | hit rate 0.028% among 370,000; active means well fitted inhibition curve with a large enough effect in the polarisation, with a control signal flat; inconclusive means small, poorly fitted or top-dose-only effect, or effect the other way, or a change in a side signal; inactive means no such curve, though single readings can be large or run the other way; the % refers to the polarisation;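 further: polarization taken with two DNA probes labelled with fluorescein and Texas red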
Target sequence (P11308 whole entry, looked up, the tested form may be a part): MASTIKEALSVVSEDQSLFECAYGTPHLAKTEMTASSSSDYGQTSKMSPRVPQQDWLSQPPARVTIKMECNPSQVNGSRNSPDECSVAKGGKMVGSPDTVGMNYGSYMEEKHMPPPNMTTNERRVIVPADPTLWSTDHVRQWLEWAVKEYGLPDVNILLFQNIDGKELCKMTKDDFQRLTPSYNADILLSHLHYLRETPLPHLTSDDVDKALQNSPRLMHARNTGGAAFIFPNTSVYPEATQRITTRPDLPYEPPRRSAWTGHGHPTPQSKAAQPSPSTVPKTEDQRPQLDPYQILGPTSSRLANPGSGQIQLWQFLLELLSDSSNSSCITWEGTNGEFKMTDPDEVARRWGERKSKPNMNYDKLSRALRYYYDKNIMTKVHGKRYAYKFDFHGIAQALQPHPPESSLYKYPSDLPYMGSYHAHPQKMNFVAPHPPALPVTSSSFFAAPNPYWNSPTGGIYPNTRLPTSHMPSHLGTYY
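His-tagged ERG Ets domain (1 uM in the protein solution; 300mM KCl, 50mM Tris-HCl, 1mM EDTA, 1mM DTT, pH 7.5) received compound, then a probe mix of 5 nM fluorescein-DNA and 100nM Texas-615-DNA. Fluorescence polarization was read for both dyes.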
A number is an active result; – = inactive; ? = inconclusive; · = no result shown; ! = not confirmed by another sample. Hits are enriched below; roughly 1.2% of the tested compounds scored in any of these assays. Unless noted, the call rests on the fitted dose curve; in most records, active means well fitted curve in the direction sought with a large enough effect; inconclusive means small, poorly fitted or top-dose-only effect, or another doubt; inactive means no such curve, though single readings can be large; an effect the other way counts as inactive or inconclusive.

SMILES	Mito fusion act	B2AR arrestin	BRCA1 expr up	ERG Ets-DNA blk
COc1cc(OC)c(NC(=O)Cn2c(=O)oc3cc(S(=O)(=O)N4CCCC4)ccc32)cc1Cl	·	·	·	–
Cc1ccc(Nc2nc(CSc3nnc(-c4ccccc4)n3C)cs2)cc1	–	–	3.5µM	–
CN1C(C(=O)Nc2ccccn2)=C(O)c2ccccc2S1(=O)=O	16µM!	–	–	–
CN(C)S(=O)(=O)c1cccc(NC(=O)COC(=O)c2cc3ccccc3oc2=O)c1	–	–	10µM	–
Cc1cc(N2CCN(C)CC2)nc2ccc(NC(=O)c3ccccc3F)cc12	–	–	11.2µM	–
CCCc1cc(=O)oc2c(C)c3occ(C)c3cc12	10µM	–	–	–
CCN(C(=O)c1nn(-c2ccc(C)cc2)c(=O)c2c1c1ccccc1n2C)c1ccc(F)cc1	·	·	·	–
Cc1c(NC(=O)c2ccc(C(C)(C)C)cc2)cccc1[N+](=O)[O-]	–	–	7.94µM	–
Cc1c(S(=O)(=O)c2ccccn2)c(N)n(Cc2ccccc2)c1C	–	–	–	–
CC(=O)c1ccc(OCc2cc(C(=O)N(C)C3CCOC3)no2)cc1 (stereo not drawn)	–	–	12.6µM	–
O=C(Nc1ccccc1)Nc1cccc(C(F)(F)F)c1	–	–	–	–
COc1ccc(N2CCN(C(c3cccs3)c3nnnn3C3CCCC3)CC2)cc1 (stereo not drawn)	11.2µM	–	–	–
O=S(=O)(c1ccc(Cl)cc1)c1nnn2c1nc(N1CCCCC1)c1sccc12	·	·	·	–
COC(=O)c1c(NC(=O)Cc2cccs2)sc(C(=O)NC2CCCCC2)c1C	·	·	3.16µM	·
O=C(NN=Cc1ccccc1Cl)c1ccccc1	·	·	5.6µM	·
c1ccc2c(c1)CCN(c1ncnc3nc[nH]c13)C2	–	–	3.5µM!	–
CCn1c(CN2CCC(C)CC2)nc2cc(NC(=O)COc3ccc(Cl)c(C)c3)ccc21	·	·	·	–
Cc1ccc(-n2ncc(C(=O)NCCN3CCC(Cc4ccccc4)CC3)c2C2CCN(C(=O)OC(C)(C)C)CC2)cc1	·	·	·	–
O=C(N/N=C/c1c[nH]c2ccccc12)c1ccncc1	–	–	–	–
Cc1ccc(Nc2nc(CSc3nnc(-c4ccccc4C)n3C)cs2)cc1	–	?	–	–
CCc1cccc(C)c1NS(=O)(=O)c1c(C(=O)N2CCC(C)CC2)c(C)n(C)c1C	·	·	·	–
Cc1ccc(-c2cnn(-c3cccc([N+](=O)[O-])c3)c2N)cc1	–	–	5.62µM	–
O=[N+]([O-])c1cccc(-c2nc3ccc([N+](=O)[O-])cc3[nH]2)c1	–	–	5µM	–
Cc1ccc(S(=O)(=O)NCC(c2ccco2)N2CCN(c3ccccc3F)CC2)cc1 (stereo not drawn)	·	·	·	–
N#C/C(=C(/O)CN1CCN(c2ccccc2F)CC1)c1nc(-c2ccc(Cl)cc2)cs1	–	–	–	·
SMILES	Mito fusion act	B2AR arrestin	BRCA1 expr up	ERG Ets-DNA blk
O=C(Nc1ccccc1F)Nc1ccccc1F	–	–	5µM	–
CCOC(=O)c1ccc(NC(=O)N2CCN(C(=O)c3ccco3)CC2)cc1	–	–	–	35µM
COc1ccc(S(=O)(=O)N2CCN(Cc3nc4ccc(C)cc4o3)CC2)cc1	·	·	·	–
COc1cccc(C2Nc3ccccc3C(=O)N2c2ccc(F)cc2)c1O (stereo not drawn)	–	–	7.9µM	–
CC(C)(C)c1ccc(C2NC(=O)c3n[nH]c(-c4cccs4)c32)cc1 (stereo not drawn)	·	·	·	–
COc1ccc(N(Cc2nnc3n2CCCCC3)C(=O)Nc2ccc(Cl)cc2)cc1Cl	·	·	–	–
O=c1c(=O)n(-c2cccc(Cl)c2)ccn1Cc1cccc(F)c1	·	·	·	–
Cc1ccc(NC(=O)C(=O)NC2CCCCC2)cc1	–	–	1.3µM	–
CN(c1ccccc1)c1nc2ccsc2c(=O)s1	–	–	10µM	–
Cc1ccc(NC(=O)c2ccc3c(c2)nnn3C)cc1	–	–	7.08µM	–
O=C1N=C(N2CCOCC2)S/C1=C\c1ccncc1	–	–	–	–
COc1ccc(Cl)cc1NC(=O)CSc1nnc(C)n2c1cc1occc12	·	·	·	–
COCCn1c(C)cc(C(=O)CN2C(=O)NC3(CCCCCC3)C2=O)c1C	–	–	5.62µM	–
CC(=O)c1ccc(NC(=O)c2cnn3c2NC(=C2CC2)C=C3C(F)F)cc1	·	·	–	·
O=S(=O)(c1cccc2ccccc12)N1CCN(c2nc(-c3cccs3)nc3ccccc23)CC1	·	·	–	·
CC(C)c1ccccc1NC(=S)NCCCn1ccnc1	1.6µM	–	–	–
CCOC(=O)CNC(=O)c1ccccc1	–	–	–	–
N=C1S/C(=C\c2ccccc2F)C(=O)N1c1ccc(F)cc1	–	–	–	–
CCN1CCN(C(=O)Cn2c(-c3cccs3)cc3cc(Cl)ccc32)CC1	·	·	·	–
CC(C)(C)[C@H]1C=C(C(=O)NCc2nc3ccccc3[nH]2)O[C@@H](OCCCCO)C1	5.6µM	–	–	–
Cn1cc([N+](=O)[O-])c(C(=O)Nc2sc3c(c2C#N)CCC3)n1	11µM	–	–	–
